High-throughput results from PubChem.
A selection: hits, their analogues and other compounds. The true share with any hit is near 3.5%.
mHTT CaM bind – mHTT-calmodulin interaction abrogation | AlphaScreen His-mHTT/GST-CaM binding, luminescence | actives 3.6% (n = 190,000) | inhibition, % at 15 µM
Target sequence (P42858 whole entry, looked up, change not shown): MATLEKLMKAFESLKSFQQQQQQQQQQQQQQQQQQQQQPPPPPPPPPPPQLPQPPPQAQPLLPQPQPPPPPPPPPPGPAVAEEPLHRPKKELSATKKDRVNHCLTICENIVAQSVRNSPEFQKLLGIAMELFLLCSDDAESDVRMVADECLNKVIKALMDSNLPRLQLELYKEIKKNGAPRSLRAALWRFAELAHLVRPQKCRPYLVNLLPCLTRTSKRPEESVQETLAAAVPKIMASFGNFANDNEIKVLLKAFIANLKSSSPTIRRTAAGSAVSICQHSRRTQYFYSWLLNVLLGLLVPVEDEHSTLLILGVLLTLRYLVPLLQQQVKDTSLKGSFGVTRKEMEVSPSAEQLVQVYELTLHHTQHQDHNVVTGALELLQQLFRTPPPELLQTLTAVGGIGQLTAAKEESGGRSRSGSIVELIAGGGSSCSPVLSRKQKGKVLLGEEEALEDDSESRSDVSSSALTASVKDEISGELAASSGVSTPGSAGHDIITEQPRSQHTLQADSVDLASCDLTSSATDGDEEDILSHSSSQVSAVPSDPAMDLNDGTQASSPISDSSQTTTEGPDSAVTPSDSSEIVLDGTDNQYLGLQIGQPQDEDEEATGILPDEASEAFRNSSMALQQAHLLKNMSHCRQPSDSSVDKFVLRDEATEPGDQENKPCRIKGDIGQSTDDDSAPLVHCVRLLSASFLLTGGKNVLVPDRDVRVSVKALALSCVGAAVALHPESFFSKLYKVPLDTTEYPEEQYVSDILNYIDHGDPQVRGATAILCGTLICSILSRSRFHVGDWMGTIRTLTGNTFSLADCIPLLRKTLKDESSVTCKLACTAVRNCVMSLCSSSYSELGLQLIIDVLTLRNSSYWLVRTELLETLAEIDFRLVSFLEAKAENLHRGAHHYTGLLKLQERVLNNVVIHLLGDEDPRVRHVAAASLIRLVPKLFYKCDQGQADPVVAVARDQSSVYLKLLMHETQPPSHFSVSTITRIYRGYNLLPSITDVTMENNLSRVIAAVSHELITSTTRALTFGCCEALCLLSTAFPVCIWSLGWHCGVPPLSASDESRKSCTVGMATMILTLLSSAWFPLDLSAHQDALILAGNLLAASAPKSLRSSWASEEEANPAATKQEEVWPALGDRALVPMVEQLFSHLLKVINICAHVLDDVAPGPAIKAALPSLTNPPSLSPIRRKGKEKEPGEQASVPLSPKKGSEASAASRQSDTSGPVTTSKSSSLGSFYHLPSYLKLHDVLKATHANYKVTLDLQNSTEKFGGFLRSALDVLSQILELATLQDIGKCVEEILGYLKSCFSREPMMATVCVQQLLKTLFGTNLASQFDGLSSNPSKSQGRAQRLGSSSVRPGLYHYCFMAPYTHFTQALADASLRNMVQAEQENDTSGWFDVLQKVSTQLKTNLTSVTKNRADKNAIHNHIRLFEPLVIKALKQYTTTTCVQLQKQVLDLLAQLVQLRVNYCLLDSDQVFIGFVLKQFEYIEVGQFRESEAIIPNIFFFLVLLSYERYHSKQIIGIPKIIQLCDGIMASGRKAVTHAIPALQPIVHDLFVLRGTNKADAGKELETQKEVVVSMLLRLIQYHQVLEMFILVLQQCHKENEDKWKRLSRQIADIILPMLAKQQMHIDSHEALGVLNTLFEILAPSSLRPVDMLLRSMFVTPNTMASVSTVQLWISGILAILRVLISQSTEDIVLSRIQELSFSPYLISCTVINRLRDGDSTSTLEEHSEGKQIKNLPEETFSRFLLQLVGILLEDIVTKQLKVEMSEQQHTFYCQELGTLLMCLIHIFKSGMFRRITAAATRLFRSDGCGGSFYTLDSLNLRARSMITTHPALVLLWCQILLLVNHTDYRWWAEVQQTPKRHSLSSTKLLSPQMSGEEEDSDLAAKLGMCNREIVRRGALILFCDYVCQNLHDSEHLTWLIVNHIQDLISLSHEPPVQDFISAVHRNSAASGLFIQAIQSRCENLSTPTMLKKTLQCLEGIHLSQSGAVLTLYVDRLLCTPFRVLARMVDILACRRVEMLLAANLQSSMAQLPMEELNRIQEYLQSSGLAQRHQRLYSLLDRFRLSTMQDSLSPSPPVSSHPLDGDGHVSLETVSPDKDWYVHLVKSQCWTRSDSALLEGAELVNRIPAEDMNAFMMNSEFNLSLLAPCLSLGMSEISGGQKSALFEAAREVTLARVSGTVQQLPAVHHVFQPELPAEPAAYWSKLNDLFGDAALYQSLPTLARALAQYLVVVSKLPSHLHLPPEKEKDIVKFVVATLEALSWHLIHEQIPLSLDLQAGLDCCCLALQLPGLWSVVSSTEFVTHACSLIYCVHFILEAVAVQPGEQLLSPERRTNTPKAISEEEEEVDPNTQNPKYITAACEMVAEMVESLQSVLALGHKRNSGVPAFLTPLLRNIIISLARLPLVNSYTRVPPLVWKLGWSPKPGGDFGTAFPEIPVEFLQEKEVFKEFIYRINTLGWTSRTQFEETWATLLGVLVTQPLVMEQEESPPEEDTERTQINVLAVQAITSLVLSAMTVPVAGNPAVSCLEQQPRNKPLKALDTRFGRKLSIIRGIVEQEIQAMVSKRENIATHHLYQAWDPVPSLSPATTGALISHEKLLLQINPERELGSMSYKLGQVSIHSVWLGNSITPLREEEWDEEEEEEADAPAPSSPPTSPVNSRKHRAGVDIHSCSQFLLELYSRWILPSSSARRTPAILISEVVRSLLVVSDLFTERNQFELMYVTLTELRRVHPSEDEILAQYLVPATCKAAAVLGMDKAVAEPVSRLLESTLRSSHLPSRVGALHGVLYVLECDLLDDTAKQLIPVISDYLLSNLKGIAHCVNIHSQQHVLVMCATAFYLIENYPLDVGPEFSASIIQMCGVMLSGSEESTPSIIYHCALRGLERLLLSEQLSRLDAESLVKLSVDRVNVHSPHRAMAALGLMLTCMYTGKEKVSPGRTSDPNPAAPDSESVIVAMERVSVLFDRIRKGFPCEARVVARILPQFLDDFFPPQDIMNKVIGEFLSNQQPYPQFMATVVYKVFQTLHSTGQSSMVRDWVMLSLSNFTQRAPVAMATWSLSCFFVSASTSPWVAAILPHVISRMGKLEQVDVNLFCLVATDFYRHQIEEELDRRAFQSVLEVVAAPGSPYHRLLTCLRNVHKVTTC
Pf apPOL block – Pf-apPOL DNA polymerase inhibition; Recombinant Pf-apPOL, molecular beacon fluorescence, 1.5 h; AID 1794808; inhibition, % at 10 µM; actives 0.25% (n = 210,000)
Numbers stand for hits; ! = not active in a repeat. Cut-off read from the data, not from the text of the source: active = inhibition above about 50%; inactive = the rest.

Screening Cc1cccc(-c2cc(O)cc3sc(=O)oc23)c1 returned mHTT CaM bind 91.0 and Pf apPOL block inactive.
COC(=O)c1ccccc1NC(=O)c1nc(-c2cccc(F)c2)n2c1CCCCC2 was read as mHTT CaM bind inactive and Pf apPOL block inactive.
Screening O=C(CSc1nnc2c(n1)[nH]c1ccccc12)Nc1ccc(Cl)cn1 returned mHTT CaM bind inactive and Pf apPOL block inactive.
Screening COc1ccc(/C=C2\C=C(c3ccccc3)N(c3ccc(F)cc3)C2=O)cc1 returned mHTT CaM bind 53.0 and Pf apPOL block inactive.
`O=C(c1noc2c1CCCCC2)N1CCN(c2ccccc2F)CC1` gave mHTT CaM bind inactive and Pf apPOL block inactive.
`Cc1cccc(C(=O)N2CCN(c3cc(C)cc(C)c3)C(=O)C2C)c1` (stereo not given) gave mHTT CaM bind inactive and Pf apPOL block inactive.
`CCCCN(CCCC)S(=O)(=O)c1ccc(C(=O)Nc2nnc(C)o2)cc1` gave mHTT CaM bind 58.0 and Pf apPOL block inactive.
`Cc1nc(-c2cccs2)sc1C(=O)NNS(=O)(=O)c1ccc(Cl)cc1` gave Pf apPOL block inactive.
O=C(C1CC1)N1CCCC(c2ccnc(-c3ccc(F)cc3)n2)C1 (stereo not given) was read as mHTT CaM bind inactive and Pf apPOL block inactive.
`O=C(NCC1CCN(C(=O)c2ccccc2F)CC1)c1cc(-c2ccccc2)on1` gave mHTT CaM bind inactive and Pf apPOL block inactive.
Cc1ccccc1C1CCCN1C(=O)Cc1cccc(Cl)c1 (stereo not given) was read as mHTT CaM bind inactive and Pf apPOL block inactive.
For O=C(O)C1CSC(c2cc(Br)ccc2O)N1 (stereo not given) the results were mHTT CaM bind 56 and Pf apPOL block inactive.
Screening O=c1cc(CSc2nc3ccsc3c(=O)n2Cc2ccccc2)c2ccc(O)cc2o1 returned mHTT CaM bind inactive and Pf apPOL block inactive.
Screening COc1cc(C(=O)Nc2ccc(NC(=O)c3ccccc3)cc2)cc(OC)c1OC returned mHTT CaM bind inactive and Pf apPOL block inactive.
`O=C1C=CC(=O)C(C2=C3C(=O)N(CCc4c[nH]c5ccccc45)CC(=O)N3CCC2)=C1` gave mHTT CaM bind 63 and Pf apPOL block inactive.
For CSc1ccc(C(=O)O)s1 the results were mHTT CaM bind inactive and Pf apPOL block 88.
`O=C(O)c1ccc([N+](=O)[O-])c2c1NCC1CC=CC21` (stereo not given) gave mHTT CaM bind inactive and Pf apPOL block inactive.
O=C1CSC(c2cc3c(cc2[N+](=O)[O-])OCO3)N1c1ccccc1 (stereo not given) was read as mHTT CaM bind inactive and Pf apPOL block inactive.
For C/C=C/COc1nc2c(c(=O)n(C)c(=O)n2C)n1C the results were mHTT CaM bind inactive and Pf apPOL block inactive.
For COc1ccc(N=Cc2cccc([N+](=O)[O-])c2)cc1Cl the results were mHTT CaM bind inactive and Pf apPOL block inactive.
For O=C(c1cccc(Br)c1)N1CCC(n2c(-c3ccco3)nc3cccnc32)C1 (stereo not given) the results were mHTT CaM bind 87 and Pf apPOL block inactive.
Screening Cc1ccc(C(=O)Sc2nc(C)cc(C)n2)cc1 returned mHTT CaM bind 71 and Pf apPOL block inactive.
c1ccc(CNCc2cnc[nH]2)cc1 was read as mHTT CaM bind 93.8 and Pf apPOL block inactive.
O=C(NC1CCCCC1)c1cccc(CN2C(=O)C3CCCN3C(=O)c3ccccc32)c1 (stereo not given) was read as mHTT CaM bind inactive and Pf apPOL block inactive.
Screening COCCN=C1Nc2ccccc2NC12CCCN(C(=O)c1ccccn1)C2 (stereo not given) returned mHTT CaM bind inactive and Pf apPOL block inactive.
COc1cccc(CN2CCc3c([nH]c4ccccc34)C2)c1OC was read as mHTT CaM bind inactive and Pf apPOL block inactive.
`C(=Nc1cccnc1)c1c[nH]c2ccccc12` gave mHTT CaM bind inactive.
Screening CCc1ccc(CN2CCc3nc(N4CCN(CC)CC4)ncc3C2)cc1 returned mHTT CaM bind inactive and Pf apPOL block inactive.
CCCc1nc2cccnc2n1C1CCN(S(=O)(=O)c2ccc(NC(C)=O)cc2)C1 (stereo not given) was read as mHTT CaM bind inactive and Pf apPOL block inactive.
`CC1CC(=O)N(c2ccc(NC3CCCc4ccccc43)c([N+](=O)[O-])c2)C1=O` (stereo not given) gave mHTT CaM bind inactive and Pf apPOL block inactive.
For O=C(Cc1ccccc1)Nc1cccc(C(=O)Nc2cccc(Cl)c2)c1 the results were mHTT CaM bind inactive and Pf apPOL block inactive.
`O=C(c1cccn2c(=O)c3cc(Cl)ccc3nc12)N1CCN(c2ccc(Cl)cc2)CC1` gave mHTT CaM bind inactive and Pf apPOL block inactive.
COc1ccc(C2/C=C\CN(CC(C)C)[C@@H](Cc3ccccc3)C(=O)N2Cc2ccc(F)cc2)cc1 (stereo not given in full) was read as mHTT CaM bind inactive and Pf apPOL block inactive.
`NC(Cc1ccc(OCc2ncc(C(F)(F)F)cc2Cl)cc1)=NOC(=O)c1ccccc1` gave Pf apPOL block inactive.
CC1=CC(=O)C=C(C)C1=NOC(=O)c1ccccc1Br was read as mHTT CaM bind 90.0 and Pf apPOL block inactive.
`CC(C)N1C/C(=C\c2cccs2)C(=O)/C(=C/c2cccs2)C1` gave mHTT CaM bind 54! and Pf apPOL block inactive.
`COc1ccc(/C=C2\SC(=O)NC2=O)cc1[N+](=O)[O-]` gave mHTT CaM bind inactive and Pf apPOL block inactive.
CC(=O)Nc1cc(C(=O)NC(C)C)c2ccc(C)nc2c1 was read as mHTT CaM bind inactive and Pf apPOL block inactive.
Screening COc1ccc(C2=N/C(=C\c3ccccc3)C(=O)O2)cc1 returned mHTT CaM bind inactive and Pf apPOL block inactive.
Screening CN(C)c1cccc(C(=O)N2CCC(CCOc3ccccc3)CC2)c1 returned mHTT CaM bind 86 and Pf apPOL block inactive.
For CCC1=C(C)/C(=C\c2[nH]c(C)c(CC)c2C)N=C1C the results were mHTT CaM bind 95 and Pf apPOL block inactive.
Screening CN(C)c1ccc(C2(c3ccc(N(C)C)cc3)OC(=O)c3ccccc32)cc1 returned mHTT CaM bind 86.0 and Pf apPOL block inactive.
Screening CCN(CC)S(=O)(=O)c1ccc(-c2csc(=Nc3ccc(F)cc3)n2CCCO)cc1 returned mHTT CaM bind 51.0 and Pf apPOL block inactive.
O=C(Nc1cc(-c2ccccn2)no1)c1ccc(Cl)cc1 was read as mHTT CaM bind inactive and Pf apPOL block inactive.
For COc1ccc(/C=C2\SC(=O)N(CN3CCCCC3)C2=O)c(OC)c1 the results were mHTT CaM bind inactive and Pf apPOL block inactive.
Screening CC(Oc1ccccc1F)C(=O)NCCN1CCCCC1 (stereo not given) returned mHTT CaM bind inactive and Pf apPOL block inactive.
`CC1C(=O)C(C)C(c2ccc(N(C)C)cc2)NC1c1ccc(N(C)C)cc1` (stereo not given) gave mHTT CaM bind 77 and Pf apPOL block inactive.
